A selection: hits, their analogues and other compounds. The true share with any hit is near 19%.
DT40 TDP1 no CPT = qHTS for Inhibitors of human tyrosyl-DNA phosphodiesterase 1 (TDP1): qHTS in cells in absence of CPT; Potency, µM (series often up to 46.2 µM), without a hit: top-dose activity change, negative = growth inhibition, actives largely listed as inhibitors; AID 686978, 2013; hit rate 15% among 420,000; DT40 Tdp1-/- hTDP1 cells, no CPT, ATP luminescence, 48 h; note: potency is the fitted concentration of half-maximal effect; nearly all actives have a fitted effect of over 55% in size
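Seeded 400 DT40-hTDP1 cells/well (vehicle DMSO, no 20 nM CPT); pinned compounds; ≥48 hr at 37 °C; CellTiter-Glo luminescence as viability measure.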
HT1080NT lethal = kills 2HG-producing HT-1080-NT fibrosarcoma cells | HT-1080-NT fibrosarcoma viability, CellTiter-Glo ATP luminescence, 48 h | Potency, µM (top dose mostly 46.1 µM), for inactives: at the highest dose activity, negative = less viability, actives largely listed as cytotoxic | hit rate 1.6% among 360,000;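 note: NT is the 2HG producing partner of a matched IDH1 knockdown line; potency is the fitted concentration of half-maximal effect; 0% = DMSO-treated cells and -100% = media-only wells without cells; nearly all actives have a fitted effect of over 55% in size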
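HT-1080-NT; 750 cells/well; 5% FBS RPMI; 48 h compound, 37 degrees C; CellTiter-Glo luminescence; curve fitting and curve-class assignment.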
IL-1B inflam inh = blocks inflammasome-driven IL-1 beta release; AID 743279; activity change, % at 57.5 µM; hit rate 4.7% among 360,000; THP-1 LPS/ATP IL-1B secretion, AlphaLISA, 16 h; stronger effect = lower value; in the data active = activity change below about -50%; inconclusive = mostly about -30% to -49%
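THP-1 cells pretreated 1 hr with compounds (up to 57.5 uM final), then stimulated with LPS (250 ng/mL final) plus ATP (1.25 mM final); secreted IL-1B measured by AlphaLISA after 16 hr, decreased signal indicating inhibition.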
HT1080 IDH1KD tx = toxicity to HT-1080 IDH1 knockdown cells (counter line); HT-1080 IDH1 knockdown viability, ATP luminescence, 48 h; Potency, µM (top dose mostly 46.1 µM), inactives show at the highest dose activity, negative = toxicity, most hits filed as cytotoxic; hit rate 2% among 360,000;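 note: potency is the fitted concentration of half-maximal effect; 0% = DMSO wells and -100% = cell-free medium wells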
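Viability of IDH1-knockdown HT-1080 fibrosarcoma cells was assessed by CellTiter-Glo after 48 h at 37 °C with titrated compound; concentration-effect curves were classified by fit quality and response size.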
TDP1 cell CPT = DT40-hTDP1 cell growth loss with CPT | AID 686979 | hit rate 12% among 420,000 | chicken DT40 Tdp1-/-;hTDP1 cells + 20 nM CPT, ATP luminescence, 48 h | Potency, µM (highest dose often 46.2 µM), for the others: top-dose activity change, negative = growth inhibition, most hits filed as inhibitors; note: potency is the fitted concentration of half-maximal effect; nearly all actives have a fitted effect of over 55% in size
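Chicken DT40 Tdp1-/- cells complemented with human TDP1, 400 cells/well, exposed to compounds plus 20 nM camptothecin for at least 48 h at 37 C; viability read as ATP content by CellTiter-Glo luminescence.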
Starred values were filed as active, the others as inactive; ? = inconclusive; / = no result shown; [ ] = another dose, or the depositor's remark. Unless noted, calls come from the whole dose curve; as a rule, active = well fitted curve in the direction sought with a large enough effect; inconclusive = small, poorly fitted or top-dose-only effect, or another doubt; inactive = no such curve, though single readings can be large; an effect the other way counts as inactive or inconclusive. Unless noted, % is set by controls: 0 for no effect and ±100 for the full control effect.

SMILES | DT40 TDP1 no CPT | HT1080NT lethal | IL-1B inflam inh | HT1080 IDH1KD tx | TDP1 cell CPT
CC(C)Nc1nc(Nc2ccc(C(N)=O)cc2)c2sccc2n1 | ? | 23.2% | 22.0 | 0.0% | 25.9µM*
CCC(C)Sc1ccc([C@H]2N[C@@](C)(C(=O)OC)[C@H]3C(=O)N(CC)C(=O)[C@@H]23)cc1 (stereo not given in full) | 18.4µM* | 5.4% | 18.1 | 11.7% | 16.4µM*
CCCC(=O)Nc1nc2ccc(NC(=O)c3ccccc3F)cc2s1 | 2.06µM* | ? | 11.9 | ? | 1.84µM*
Cc1ccccc1C(=O)Nc1ccccc1-c1nnn(CC(=O)Nc2ccc3c(c2)OCCO3)n1 | 14.6µM* | -23.1% | 32.1 | -16.1% | 23.1µM*
C[C@H]1CN=C(Nc2ccccc2)N1CC1CCC1 | 1.4% | 1.9% | 6.9 | -1.7% | -0.9%
COc1ccc(CN2CCN(Cc3c[nH]c4ccccc34)CC2)c(OC)c1 | 0.291µM* | -12.4% | -28.7 | -17.9% | -82.8%
c1ccc(-c2csc(-n3cccn3)n2)cc1 | 0.7% | -1.1% | -4.2 | 9.4% | 9.3%
COCC(C)NC(=O)c1ccc2nc(-c3ccccc3)c(-c3ccccc3)nc2c1 (stereo not given) | 20.6µM* | 2.5% | -2.3 | -9.1% | ?
CC(=O)Nc1ccc(/C=C/c2nc3ccccc3[nH]c2=O)cc1 | 2.1% | 4.9% | -13.0 | -2.0% | 2.3%
CCOc1ccccc1C(=O)Nc1ccc(-n2nncc2-c2ccccc2)cc1 | 23.1µM* | / | / | / | ?
O=C(NCN1CCN(c2ccccc2F)CC1)c1ccccc1 | -0.9% | -0.3% | -14.3 | 2.2% | -14.5%
CC(CCC(C)[n+]1cccc(C#N)c1)[n+]1cccc(C#N)c1 (stereo not given) | -22.5% | / | / | / | -8.3%
COCCn1c(=O)c(-c2cccs2)nc2cnc(Nc3ccccc3)nc21 | -3.5% | / | / | / | 0.7%
c1ccc(CC2CCN(C(c3cccs3)c3nnnn3C3CCCC3)CC2)cc1 (stereo not given) | ? | 0.0% | 0.0 | 2.8% | ?
O=C(COc1ccccc1Cl)Nc1cc(-c2ccccc2F)nn1-c1ccccc1 | 9.2µM* | / | / | / | ?
COc1cc(C(=O)N2CCN(c3ccccc3)CC2)c([N+](=O)[O-])cc1OC | 5.3% | 20.2% | 41.1 | 3.4% | -9.6%
COc1ccc(OCC(O)CNC(C)c2ccccc2)cc1 (stereo not given) | ? | -25.1% | -12.4 | -22.8% | ?
CN1CCC2(CC1)CCN(C(=O)c1cccc(F)c1)CC2 | -1.0% | / | / | / | 20.8%
COc1ccc(OC)c(CNC(=O)C2CCN(c3nc4ccccc4nc3C(F)(F)F)CC2)c1 | 1.0% | / | / | / | -11.2%
Cc1ccc(C(O)c2ncc(-c3ccccc3C(F)(F)F)[nH]2)cc1F (stereo not given) | ? | -20.4% | 45.2 | -10.1% | ?
COc1ccccc1CNC(=O)COC(=O)c1nccnc1N | -3.2% | 2.0% | 14.8 | -3.5% | -5.1%
CN1CCN(S(=O)(=O)c2ccc(NC(=O)COc3ccccc3Cl)cc2)CC1 | -1.3% | -3.2% | 37.0 | 1.6% | -4.2%
O=C(c1cc2c(s1)-c1ccccc1S(=O)(=O)C2)N1CCN(Cc2ccccc2)CC1 | 16.4µM* | -16.4% | -8.6 | ? | 18.4µM*
O=C(NC(Cc1ccccc1)C(=O)N1CCCCC1)c1ccccc1 (stereo not given) | -3.7% | 3.7% | 6.1 | 0.7% | 1.3%
Cc1ccc(S(=O)(=O)c2cc3c(=O)n4cccc(C)c4nc3n(CC3CCCO3)c2=N)cc1C (stereo not given) | 6.51µM* | -3.2% | 21.4 | -0.8% | 5.8µM*
COc1ccc2cc(C(=O)NCc3ccc4c(c3)CCN4C(=O)c3ccccc3)[nH]c2c1 | -16.5% | / | / | / | -7.1%
O=C(COC(=O)CNC(=O)c1cccc([N+](=O)[O-])c1)NCc1ccco1 | -4.1% | 28.2% | 7.2 | 18.7% | 9.1%
Cc1cccc(NC(=O)c2nc[nH]c2C(=O)N[C@@H](Cc2ccccc2)C(=O)OC(C)(C)C)c1 | ? | ? | -57.7* | ? | ?
CCN1CCN(c2cc(C)nc(-c3ccccc3O)n2)CC1 | -12.0% | -13.3% | -69.0* | -11.3% | -3.1%

Bioassay records: PubChem, National Center for Advancing Translational Sciences (NCATS)
